This is part of a sample that, as a whole, favours compounds with a hit. Of some 79,000 tested, about 15% had one in any assay. The source made the active and inactive calls. No stated cut-off is given here; in the data, active means growth inhibition above about 70%; inactive means the rest.
Legend:
[1] = NCI Yeast Anticancer Drug Screen. Data for the rad50 strain (AID 155);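 further: 0% = growth of vehicle-only cultures of the same strain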; conditions: S. cerevisiae rad50 strain growth inhibition, stronger effect = higher value
In short: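 Yeast carrying a defined DNA repair defect were exposed to test compounds, and growth was compared with vehicle-treated controls to give percent inhibition.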

[2] = NCI Yeast Anticancer Drug Screen. Data for the mec2-1 strain (AID 157); conditions: S. cerevisiae mec2-1 strain, stronger effect = higher value
In short: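 Growth inhibition is read against vehicle-treated controls after compound exposure of the mec2-1 yeast strain, which is defective in DNA damage repair or cell cycle control.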

[3] = NCI Yeast Anticancer Drug Screen. Data for the sgs1 mgt1 strain (AID 161);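 further: 0% = growth of cultures given vehicle only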; conditions: S. cerevisiae sgs1 mgt1 strain, stronger effect = higher value
In short: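 Growth of a repair-deficient yeast mutant was monitored after compound treatment and expressed as inhibition relative to vehicle-treated cultures.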

[4] = NCI Yeast Anticancer Drug Screen. Data for the cln2 rad14 strain (AID 165);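 further: 0% = growth equal to vehicle treated cultures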; conditions: S. cerevisiae cln2 rad14 strain, stronger effect = higher value
In short: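 Growth inhibition, relative to vehicle-treated controls, is the read-out. The test organism is a yeast strain with defined genetic alterations, cln2 rad14.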

[5] = NCI Yeast Anticancer Drug Screen. Data for the bub3 strain (AID 167); conditions: S. cerevisiae bub3 mutant strain, stronger effect = higher value
In short: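 Compounds were applied to a genetically altered yeast strain carrying a cell-cycle control defect. Growth inhibition was scored against vehicle-treated controls.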

[6] = NCI Yeast Anticancer Drug Screen. Data for the mlh1 rad18 strain (AID 175); conditions: S. cerevisiae mlh1 rad18 strain growth inhibition, stronger effect = higher value
In short: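 Cells of a genetically altered yeast strain, deficient in DNA damage repair, were treated with compound. Their growth was then compared with that of vehicle-treated cultures to give inhibition.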

[7] = at 5.0 µM (retest, dose inferred, filed as 0.5)
[8] = at 50.0 µM (retest, dose inferred, filed as 5.0)

Measured: growth inhibition

C=CCc1ccc2c(C)cc[n+](C)c2c1O
inactive: [1]; [7] 12% | [2]; [7] 19% | [3]; [7] 21% | [4]; [7] -17% | [5]; [7] 1% | [6]; [7] 23%
active: [1]; [8] 99% | [1]; at 50.0 µM 100% | [2]; [8] 99% | [2]; at 50.0 µM 99.2% | [3]; [8] 99% | [3]; at 50.0 µM 99% | [4]; [8] 99% | [4]; at 50.0 µM 99.5% | [5]; [8] 99% | [5]; at 50.0 µM 99.1% | [6]; [8] 99% | [6]; at 50.0 µM 98.8%

O=C(O)C(CCc1cccc2ccccc12)c1ccccc1 (configuration not stated)
inactive: [1]; [7] 13% | [2]; [7] 2% | [3]; [7] 5% | [4]; [7] -4% | [5]; [7] 3% | [6]; [7] 5%
active: [1]; [8] 97% | [1]; at 50.0 µM 99.6% | [2]; [8] 95% | [2]; at 50.0 µM 99.2% | [3]; [8] 98% | [3]; at 50.0 µM 99.5% | [4]; [8] 96% | [4]; at 50.0 µM 99.3% | [5]; [8] 73% | [5]; at 50.0 µM 99% | [6]; [8] 98% | [6]; at 50.0 µM 99.4%

CSC(=S)N/N=C(\C)c1ccc[nH]1
inactive: [1]; [7] -2% | [2]; [7] 0% | [3]; [7] 13% | [4]; [7] -13% | [5]; [7] 0% | [6]; [7] 2%
active: [1]; [8] 96% | [1]; at 50.0 µM 83.8% | [2]; [8] 96% | [2]; at 50.0 µM 90.8% | [3]; [8] 96% | [3]; at 50.0 µM 79.7% | [4]; [8] 92% | [4]; at 50.0 µM 72.6% | [5]; [8] 97% | [5]; at 50.0 µM 90.2% | [6]; [8] 77% | [6]; at 50.0 µM 85.7%

CC1([N+](=O)[O-])C(=O)C2(N3CCOCC3)CCCC2C1c1ccccc1 (configuration not stated)
active: [1]; [8] 75% | [2]; [8] 99% | [3]; [8] 90% | [5]; [8] 98% | [6]; [8] 96%
inactive: [1]; [7] -9% | [1]; at 50.0 µM -2% | [2]; [7] -7% | [2]; at 50.0 µM -0.3% | [3]; [7] -1% | [3]; at 50.0 µM 4.95% | [4]; [7] 1% | [4]; [8] 40% | [4]; at 50.0 µM -7.7% | [5]; [7] -12% | [5]; at 50.0 µM -5.2% | [6]; [7] 10% | [6]; at 50.0 µM 7.65%

CCC1=C(C)/C(=C/c2[nH]c(C(Br)Br)c(CC)c2C)N=C1C(Br)Br
active: [1]; [8] 98% | [2]; [8] 99% | [3]; [8] 99% | [4]; [8] 97% | [4]; at 50.0 µM 75.2% | [5]; [8] 93% | [6]; [8] 98%
inactive: [1]; [7] -1% | [1]; at 50.0 µM 30.6% | [2]; [7] -6% | [2]; at 50.0 µM 45.1% | [3]; [7] 2% | [3]; at 50.0 µM 26% | [4]; [7] -6% | [5]; [7] 0% | [5]; at 50.0 µM 49.3% | [6]; [7] 0% | [6]; at 50.0 µM 45.6%

CCCCCCCCCCCCCCCCSC(=NC)NC
inactive: [4]; [7] 25% | [6]; [7] 67%
active: [1]; [7] 89% | [1]; [8] 99% | [1]; at 50.0 µM 99.4% | [2]; [7] 98% | [2]; [8] 99% | [2]; at 50.0 µM 99.2% | [3]; [7] 98% | [3]; [8] 100% | [3]; at 50.0 µM 99.3% | [4]; [8] 99% | [4]; at 50.0 µM 98.2% | [5]; [7] 84% | [5]; [8] 99% | [5]; at 50.0 µM 99.1% | [6]; [8] 98% | [6]; at 50.0 µM 98.7%

S=C(Nc1ccc(Cl)c(Cl)c1)SC1CCCCC1
inactive: [1]; [7] 17% | [1]; at 50.0 µM 47.2% | [2]; [7] 11% | [2]; at 50.0 µM 64.2% | [3]; [7] 11% | [4]; [7] -1% | [5]; [7] 17% | [6]; [7] 20%
active: [1]; [8] 96% | [2]; [8] 97% | [3]; [8] 98% | [3]; at 50.0 µM 87.1% | [4]; [8] 95% | [4]; at 50.0 µM 87.5% | [5]; [8] 96% | [5]; at 50.0 µM 83.3% | [6]; [8] 96% | [6]; at 50.0 µM 90%

O=NN(CCCl)C(=O)Oc1ccc(OC(=O)N(CCCl)N=O)cc1
active: [1]; [7] 87% | [1]; [8] 92% | [2]; [7] 86% | [2]; [8] 99% | [2]; at 50.0 µM 91% | [3]; [7] 93% | [3]; [8] 99% | [3]; at 50.0 µM 90.2% | [4]; [8] 90% | [4]; at 50.0 µM 83.5% | [5]; [8] 93% | [5]; at 50.0 µM 84.5% | [6]; [7] 96% | [6]; [8] 97% | [6]; at 50.0 µM 90.6%
inactive: [1]; at 50.0 µM 59.6% | [4]; [7] 53% | [5]; [7] 56%

CC(=O)N1OC2(C)c3ccccc3C1(C)c1ccccc12
active: [1]; [7] 99% | [1]; [8] 94% | [1]; at 50.0 µM 99.2% | [2]; [7] 99% | [2]; [8] 97% | [2]; at 50.0 µM 99.4% | [3]; [7] 99% | [3]; [8] 96% | [3]; at 50.0 µM 97.9% | [4]; [7] 98% | [4]; [8] 95% | [4]; at 50.0 µM 99.2% | [5]; [7] 99% | [5]; [8] 96% | [5]; at 50.0 µM 99.4% | [6]; [7] 99% | [6]; [8] 95% | [6]; at 50.0 µM 99.1%

— PubChem BioAssay (NCI)
